# PubChem BioAssay AID743258 (The Scripps Research Institute Molecular Screening Center, 2014)
# Out of some 3,300 compounds screened, about 100 (3%) were called active. These entries were drawn from the full list. Unmarked numbers belong to inactive results. Rule as the data show it: active = inhibition above about 9.5%; inactive = the rest.
# Biological target: 1-phosphatidylinositol 4,5-bisphosphate phosphodiesterase gamma-1 (Homo sapiens) (UniProt P19174)
# Assay: human PLCG1 activity blockade – biochemical, fluorescence, counter-screen for PLC-beta3 inhibitor project (AID 743258)
# Details: purified PLC-gamma1, fluorogenic substrate, at 12.3 µM, hits give high values
# Sequence of 1-phosphatidylinositol 4,5-bisphosphate phosphodiesterase gamma-1 (Homo sapiens) (P19174 whole entry, looked up): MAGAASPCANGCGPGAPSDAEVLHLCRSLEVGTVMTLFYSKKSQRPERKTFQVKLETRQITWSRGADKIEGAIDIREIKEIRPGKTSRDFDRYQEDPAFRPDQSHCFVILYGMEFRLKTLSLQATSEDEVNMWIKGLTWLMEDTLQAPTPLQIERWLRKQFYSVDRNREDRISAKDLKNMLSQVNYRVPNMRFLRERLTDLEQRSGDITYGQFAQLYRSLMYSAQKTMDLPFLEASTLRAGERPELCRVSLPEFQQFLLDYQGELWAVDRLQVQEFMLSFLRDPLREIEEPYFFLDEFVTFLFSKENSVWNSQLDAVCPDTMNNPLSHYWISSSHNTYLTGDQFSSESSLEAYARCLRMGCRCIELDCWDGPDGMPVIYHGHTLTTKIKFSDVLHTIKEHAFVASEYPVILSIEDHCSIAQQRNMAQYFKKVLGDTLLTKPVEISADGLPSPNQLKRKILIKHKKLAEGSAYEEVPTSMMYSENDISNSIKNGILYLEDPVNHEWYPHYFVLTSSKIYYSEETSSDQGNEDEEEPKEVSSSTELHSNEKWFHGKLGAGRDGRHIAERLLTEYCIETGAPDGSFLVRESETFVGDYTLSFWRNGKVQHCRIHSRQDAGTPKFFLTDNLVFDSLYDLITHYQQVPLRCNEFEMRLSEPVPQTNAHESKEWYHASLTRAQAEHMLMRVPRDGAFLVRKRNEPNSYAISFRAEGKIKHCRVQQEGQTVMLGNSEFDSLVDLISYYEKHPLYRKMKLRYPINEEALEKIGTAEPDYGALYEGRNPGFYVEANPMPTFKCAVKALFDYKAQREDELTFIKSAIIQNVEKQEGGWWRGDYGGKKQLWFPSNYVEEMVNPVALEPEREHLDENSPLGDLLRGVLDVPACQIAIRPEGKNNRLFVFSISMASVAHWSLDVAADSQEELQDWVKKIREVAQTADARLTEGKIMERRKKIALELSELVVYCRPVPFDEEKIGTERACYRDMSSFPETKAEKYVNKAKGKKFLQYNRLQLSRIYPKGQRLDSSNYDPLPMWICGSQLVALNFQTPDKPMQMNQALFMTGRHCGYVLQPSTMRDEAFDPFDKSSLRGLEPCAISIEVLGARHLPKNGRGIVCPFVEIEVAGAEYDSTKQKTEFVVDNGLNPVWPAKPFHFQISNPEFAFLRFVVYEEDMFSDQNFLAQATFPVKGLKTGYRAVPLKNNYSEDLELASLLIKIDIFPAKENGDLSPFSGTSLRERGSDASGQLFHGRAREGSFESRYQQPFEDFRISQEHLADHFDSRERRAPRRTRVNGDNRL
row,Compound,inhibition
1,O=C1/C(=C\c2ccsc2)NC(=S)N1c1ccccc1,-7.04%
2,O=S(=O)(c1ccc(F)cc1)N1CCN(C(=S)NC2CCCC2)CC1,-7.54%
3,N#C[C@]1(S(=O)(=O)c2ccccc2)C[C@@H]2ON=C(c3cccc(Br)c3)[C@@H]2C1,-2.59%
4,Cc1nc2ccc(NC(=O)c3cccc(S(=O)(=O)N4CCOCC4)c3)cc2s1,-12.2%
5,O=C(Nc1cccc([N+](=O)[O-])c1)Nn1cnnc1,0.91%
6,COC(=O)N(C)C[C@@H]1OCc2cnnn2CCCC(=O)N([C@@H](C)CO)C[C@@H]1C,-7.63%
7,O=C(NCc1cccnc1)c1cc(C2CCCCN2C(=O)CCc2ccccc2)on1 (stereo not drawn),-6.35%
8,COc1ccc(C(CNC(=O)c2cc(S(=O)(=O)Nc3cccc(C)c3)ccc2C)N2CCCC2)cc1 (stereo not drawn),-5.37%
9,C=CCOc1ccccc1/C=N/NC(=O)Cc1ccccc1,-8.16%
10,CC(C)Cn1cnc2c1c(=O)n(CC(O)c1ccccc1)c(=O)n2CC(C)C (stereo not drawn),-3.61%
11,O=C(CSc1ccccc1)Nc1cccc(S(=O)(=O)N2CCOCC2)c1,3.57%
12,N#Cc1c(NC(=O)C2CCCO2)sc2c1CCCCC2 (stereo not drawn),-9.66%
13,Cc1cc(NC(=O)CN2C(=O)NC(CC(C)C)C2=O)no1 (stereo not drawn),-4.65%
14,CC(C)CCSc1ncnc2c1oc1nc3c(cc12)COC(C)(C)C3,-6.65%
15,S=c1[nH]nc(-c2cccnc2)n1/N=C/C(Cl)=C\c1ccccc1,-4.71%
16,C=CCSC(CC)(CC)C(N)=O,2%
17,Nc1nc(NCC(=O)O)nc(N2CCCCCC2)c1[N+](=O)[O-],0.65%
18,CCc1c(C)n([O-])c2c([n+]1=O)CCCCC2,-5.96%
19,O=C(C1CCCO1)N1CCN(C(=S)Nc2cccc(Cl)c2)CC1 (stereo not drawn),-5.73%
20,O=S1(=O)c2ccc(Br)cc2OC[C@H](Cc2ccccc2)N1Cc1cn(Cc2ccccc2)nn1,1.8%
21,FC(F)(F)c1cnc(Oc2ccccc2-c2nnc(-c3ccc(Cl)cc3)o2)c(Cl)c1,-5.48%
22,Cc1nc(-c2ccc(F)cc2)c(CC(=O)N2CCN(S(=O)(=O)c3ccc(F)cc3)CC2)s1,-5.79%
23,O=C(C[C@H]1C(=O)N(c2ccc(F)c(F)c2)C[C@@H]1Cc1ccccc1)Nc1ccccc1,2.94%
24,CN(CC(=O)Nc1ccccc1Cl)C(=O)COc1cccc2c1OC(C)(C)C2,3.1%
25,Nn1cnnc1N/N=C/c1cc([N+](=O)[O-])c(Cl)cc1Cl,-3.65%
26,CC1(C(=O)NCc2ccccc2)CSCC(=O)N1CCCN1CCOCC1 (stereo not drawn),-9.79%
27,CCOc1ccccc1NC(=O)CCN1CCN(S(=O)(=O)c2ccc(OC)cc2)CC1,-1.14%

row,Compound,inhibition
1,COc1ccc(/C=C2\N=C3CCCN3C2=O)cc1,-0.94%
2,COc1ccc(NC(=O)c2ccc(OC)cc2)cc1,-6.63%
3,COc1ccc(S(=O)(=O)N2CCC(C(=O)OCC(=O)c3ccccc3)CC2)cc1[N+](=O)[O-],8.79%
4,CCC1S/C(=N/N=C/c2ccco2)NC1=O (stereo not drawn),-2.12%
5,CNC(=O)n1ccc(C(=O)N2CCCCC2)n1,-7.1%
6,CCOc1ccccc1C1CC(c2cccc(NS(C)(=O)=O)c2)=NN1C(=O)c1ccccc1 (stereo not drawn),-6.72%
7,Clc1ccc(C2[C@H]3CN(CC4CCCCC4)[C@H](c4ccccc4)C34CC2(c2cccnc2)C4)cn1 (stereo partly drawn),-4.79%
8,Cc1cc2nc(SCCN3CCOCC3)[nH]c2cc1C,-0.23%
9,O=C(NCCCN1CCCCC1)C1CC(=O)N(CCc2ccccc2)C1 (stereo not drawn),0.03%
10,COCc1cc(C(C)=O)ccc1OC,-2.07%
11,Cc1c(C#N)c2ncn(CC#N)c(=O)c2n1-c1ccccc1,-8.35%
12,COC(=O)C[C@@H]1CC[C@@H]2[C@H](COc3ccc(NC(=O)c4cccc(F)c4)cc3C(=O)N2C)O1,6.24%
13,COc1ccc(CCNC(=O)COC(=O)Cc2ccccc2F)cc1,-5.86%
14,C=CCOc1ccc(Cl)cc1CNCCCN1CCOCC1,2.7%
15,Cc1ccc(C23CC4CC(CC(C(=O)NCC(=O)O)(C4)C2)C3)cc1,9.94% (active)
16,O=[N+]([O-])c1cc(C(F)(F)F)ccc1NN=C1CCCC1,8.96%
17,CN(C(=O)c1cccc(NC(=O)Cc2cccc([N+](=O)[O-])c2)c1)C1CCCCC1,-5.4%
18,CCn1c(SCC(C)=O)nc2sc3c(c2c1=O)CCCC3,-3.1%
19,COc1ccc(-c2ccc(CN3C(CC(C)C)C(=O)N(Cc4cn(CC5CCCCC5)nn4)CCS3(=O)=O)cc2)cc1 (stereo not drawn),0.15%
20,CCOc1ccc(OCC)c(NC(=O)CSc2nnc(Cn3cnc4ccccc43)n2C)c1,-2.36%
21,CCC1CCCCN1C(=O)CSc1nc(C)cc(C)n1 (stereo not drawn),-6.45%
22,Cc1ccc(Cn2ccc(NC(=O)C3C4CCC(C4)C3C(=O)O)n2)cc1 (stereo not drawn),6.33%
23,Cc1cc(NC(=O)c2ccc(F)cc2)ccc1NC(=O)c1ccco1,-0.11%
24,C=CCN(c1ccc(Cl)cc1)S(=O)(=O)c1cccc(C(=O)OCC(=O)N(C)C)c1,-6.25%
25,O=C1NC2(CCCCC2)N=C1c1ccccc1,-5.81%
26,CS(=O)(=O)N(Cc1ccc(Cl)cc1)c1ccc(C(=O)NCCSCc2ccco2)cc1,0.35%
